Of roughly 8,800 targets only a part is listed; those with a hit were picked by preference. About 0.5% of all pairs of compound and target were hits. Unmarked numbers belong to inactive results.
The targets below were run with C[C@H](Nc1ncnc2nc[nH]c12)c1cc2cccc(Cl)c2c(=O)n1-c1ccccc1 [duvelisib] (assay: log2 fold change, soluble protein after heating vs DMSO (PISA); higher = thermal stabilisation; K562 lysate, 10 uM; active = over 0.2 and 3.5 SD of the protein, either way, in both replicates (recomputed)).
Outline: (§1)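 Dounce homogenisation of K562 pellets in PBS pH 7.4 with 1 mM MgCl2 produced a crude extract, used at 1 mg/mL protein. Exposure to 10 μM compound lasted 30 min, and aliquots were then heated for 3 min across 48°C-58°C, pooled and brought to 0.5% NP-40 at 4°C. The supernatant after 21,000xg for 90 min was quantified by TMTpro 16plex LC-MS/MS with channel sums equalised. Duplicate values are given as log-two fold change in thermal stability relative to solvent controls.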

UniProt Q13478, sequence (Q13478 whole entry, looked up): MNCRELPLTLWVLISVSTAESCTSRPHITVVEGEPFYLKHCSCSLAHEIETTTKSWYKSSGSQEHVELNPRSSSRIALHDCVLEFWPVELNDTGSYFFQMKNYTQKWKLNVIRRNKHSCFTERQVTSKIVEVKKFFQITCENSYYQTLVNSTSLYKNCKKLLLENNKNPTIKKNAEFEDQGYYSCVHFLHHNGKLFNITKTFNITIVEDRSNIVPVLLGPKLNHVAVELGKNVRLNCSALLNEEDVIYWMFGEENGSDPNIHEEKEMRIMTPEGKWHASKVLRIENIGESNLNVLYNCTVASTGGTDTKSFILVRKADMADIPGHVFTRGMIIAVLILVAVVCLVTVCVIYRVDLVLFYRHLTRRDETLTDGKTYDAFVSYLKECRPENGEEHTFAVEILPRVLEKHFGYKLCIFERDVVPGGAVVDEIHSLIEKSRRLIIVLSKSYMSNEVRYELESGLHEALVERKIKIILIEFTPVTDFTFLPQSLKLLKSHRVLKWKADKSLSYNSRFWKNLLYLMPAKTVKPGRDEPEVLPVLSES
UniProt P28161, sequence (P28161 whole entry, looked up): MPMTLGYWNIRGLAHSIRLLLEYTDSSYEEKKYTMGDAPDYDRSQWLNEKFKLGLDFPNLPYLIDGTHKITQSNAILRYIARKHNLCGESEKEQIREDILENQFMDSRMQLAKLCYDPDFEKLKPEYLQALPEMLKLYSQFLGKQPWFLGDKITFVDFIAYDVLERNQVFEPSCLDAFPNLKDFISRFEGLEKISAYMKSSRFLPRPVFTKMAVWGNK
UniProt Q99795, sequence (Q99795 whole entry, looked up): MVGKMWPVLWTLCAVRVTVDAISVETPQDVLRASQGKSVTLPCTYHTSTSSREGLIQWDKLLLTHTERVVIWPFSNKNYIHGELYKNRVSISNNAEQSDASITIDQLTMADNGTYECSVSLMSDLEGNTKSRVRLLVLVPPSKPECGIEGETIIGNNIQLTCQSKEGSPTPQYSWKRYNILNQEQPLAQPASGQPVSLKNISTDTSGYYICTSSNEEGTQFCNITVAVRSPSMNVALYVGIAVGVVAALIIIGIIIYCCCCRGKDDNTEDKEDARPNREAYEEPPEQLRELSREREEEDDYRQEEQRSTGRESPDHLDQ
UniProt Q9H079, sequence (Q9H079 whole entry, looked up): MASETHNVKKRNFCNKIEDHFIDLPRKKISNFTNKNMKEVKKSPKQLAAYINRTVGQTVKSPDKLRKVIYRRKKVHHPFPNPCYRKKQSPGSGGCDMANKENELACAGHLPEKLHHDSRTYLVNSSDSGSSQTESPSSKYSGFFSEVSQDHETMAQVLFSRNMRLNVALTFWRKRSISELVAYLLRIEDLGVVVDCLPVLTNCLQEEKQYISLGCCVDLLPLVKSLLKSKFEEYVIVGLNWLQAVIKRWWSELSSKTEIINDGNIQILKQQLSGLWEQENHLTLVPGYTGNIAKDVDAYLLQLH
UniProt Q9HAV0, sequence (Q9HAV0 whole entry, looked up): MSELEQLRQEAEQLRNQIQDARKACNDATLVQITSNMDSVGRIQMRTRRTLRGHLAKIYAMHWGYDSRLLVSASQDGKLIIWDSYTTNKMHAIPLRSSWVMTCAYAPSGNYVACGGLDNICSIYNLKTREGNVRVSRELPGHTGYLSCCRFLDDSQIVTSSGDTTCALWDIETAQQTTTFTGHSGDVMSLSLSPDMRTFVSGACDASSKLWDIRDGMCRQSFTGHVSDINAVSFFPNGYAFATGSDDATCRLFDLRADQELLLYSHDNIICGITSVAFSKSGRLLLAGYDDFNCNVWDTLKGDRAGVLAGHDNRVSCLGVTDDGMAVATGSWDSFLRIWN
UniProt Q9Y573, sequence (Q9Y573 whole entry, looked up): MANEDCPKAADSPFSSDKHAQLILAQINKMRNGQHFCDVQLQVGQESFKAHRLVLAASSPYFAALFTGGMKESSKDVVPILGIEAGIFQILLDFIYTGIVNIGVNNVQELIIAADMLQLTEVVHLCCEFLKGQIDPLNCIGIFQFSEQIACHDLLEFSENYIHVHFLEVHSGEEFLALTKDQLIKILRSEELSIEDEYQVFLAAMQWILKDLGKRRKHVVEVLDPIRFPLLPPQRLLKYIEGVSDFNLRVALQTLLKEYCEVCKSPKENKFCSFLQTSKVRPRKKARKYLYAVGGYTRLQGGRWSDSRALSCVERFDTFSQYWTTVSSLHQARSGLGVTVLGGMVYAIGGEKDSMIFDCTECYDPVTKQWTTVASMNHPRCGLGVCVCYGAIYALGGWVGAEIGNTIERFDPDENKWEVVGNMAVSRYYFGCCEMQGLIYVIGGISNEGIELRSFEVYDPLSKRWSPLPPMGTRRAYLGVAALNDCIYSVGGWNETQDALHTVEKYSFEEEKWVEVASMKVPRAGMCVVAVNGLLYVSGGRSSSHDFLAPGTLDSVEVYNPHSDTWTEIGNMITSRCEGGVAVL
UniProt Q9H9Y4, sequence (Q9H9Y4 whole entry, looked up): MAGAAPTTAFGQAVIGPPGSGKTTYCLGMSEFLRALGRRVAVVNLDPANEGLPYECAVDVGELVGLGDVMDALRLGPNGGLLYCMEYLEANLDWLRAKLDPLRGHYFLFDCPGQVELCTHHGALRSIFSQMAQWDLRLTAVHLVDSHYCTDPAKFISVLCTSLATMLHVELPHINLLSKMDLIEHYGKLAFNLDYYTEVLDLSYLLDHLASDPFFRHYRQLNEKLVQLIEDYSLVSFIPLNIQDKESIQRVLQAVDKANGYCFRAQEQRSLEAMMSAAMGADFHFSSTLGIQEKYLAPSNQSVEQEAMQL
UniProt Q9BQQ3, sequence (Q9BQQ3 whole entry, looked up): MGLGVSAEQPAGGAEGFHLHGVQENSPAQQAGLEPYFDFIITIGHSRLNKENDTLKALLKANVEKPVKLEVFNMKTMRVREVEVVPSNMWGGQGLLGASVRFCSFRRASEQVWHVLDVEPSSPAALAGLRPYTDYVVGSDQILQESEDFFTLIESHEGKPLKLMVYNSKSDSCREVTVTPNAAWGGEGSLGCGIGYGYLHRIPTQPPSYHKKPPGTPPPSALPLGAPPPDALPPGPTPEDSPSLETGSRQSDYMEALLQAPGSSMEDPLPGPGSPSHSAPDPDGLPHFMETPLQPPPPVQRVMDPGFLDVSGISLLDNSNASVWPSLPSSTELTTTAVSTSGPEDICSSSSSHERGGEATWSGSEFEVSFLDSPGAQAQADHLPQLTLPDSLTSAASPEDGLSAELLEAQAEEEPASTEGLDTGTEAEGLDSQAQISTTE
UniProt Q9ULR0, sequence (Q9ULR0 whole entry, looked up): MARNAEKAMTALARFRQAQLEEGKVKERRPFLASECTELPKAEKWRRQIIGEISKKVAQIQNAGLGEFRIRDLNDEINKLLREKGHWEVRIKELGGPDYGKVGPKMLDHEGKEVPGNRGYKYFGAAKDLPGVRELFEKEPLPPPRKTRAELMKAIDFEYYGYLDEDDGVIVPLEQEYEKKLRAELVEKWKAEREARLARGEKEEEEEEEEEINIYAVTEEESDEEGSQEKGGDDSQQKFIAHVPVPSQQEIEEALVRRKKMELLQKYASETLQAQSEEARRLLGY
UniProt O43824, sequence (O43824 whole entry, looked up): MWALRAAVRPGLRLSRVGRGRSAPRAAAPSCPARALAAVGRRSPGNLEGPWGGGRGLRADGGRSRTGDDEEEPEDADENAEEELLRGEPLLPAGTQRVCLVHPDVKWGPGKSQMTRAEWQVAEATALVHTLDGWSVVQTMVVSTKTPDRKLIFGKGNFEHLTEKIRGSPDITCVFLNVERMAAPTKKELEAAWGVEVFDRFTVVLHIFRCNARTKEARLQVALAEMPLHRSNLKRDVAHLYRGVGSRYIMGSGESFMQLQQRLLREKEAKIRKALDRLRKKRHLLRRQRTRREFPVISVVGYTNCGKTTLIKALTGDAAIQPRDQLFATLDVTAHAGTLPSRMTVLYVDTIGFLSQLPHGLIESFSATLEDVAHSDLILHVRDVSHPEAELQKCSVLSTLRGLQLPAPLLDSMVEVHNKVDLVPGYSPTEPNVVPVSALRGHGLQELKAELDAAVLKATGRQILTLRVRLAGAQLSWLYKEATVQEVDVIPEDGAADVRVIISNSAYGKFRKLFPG
UniProt P40939, sequence (P40939 whole entry, looked up): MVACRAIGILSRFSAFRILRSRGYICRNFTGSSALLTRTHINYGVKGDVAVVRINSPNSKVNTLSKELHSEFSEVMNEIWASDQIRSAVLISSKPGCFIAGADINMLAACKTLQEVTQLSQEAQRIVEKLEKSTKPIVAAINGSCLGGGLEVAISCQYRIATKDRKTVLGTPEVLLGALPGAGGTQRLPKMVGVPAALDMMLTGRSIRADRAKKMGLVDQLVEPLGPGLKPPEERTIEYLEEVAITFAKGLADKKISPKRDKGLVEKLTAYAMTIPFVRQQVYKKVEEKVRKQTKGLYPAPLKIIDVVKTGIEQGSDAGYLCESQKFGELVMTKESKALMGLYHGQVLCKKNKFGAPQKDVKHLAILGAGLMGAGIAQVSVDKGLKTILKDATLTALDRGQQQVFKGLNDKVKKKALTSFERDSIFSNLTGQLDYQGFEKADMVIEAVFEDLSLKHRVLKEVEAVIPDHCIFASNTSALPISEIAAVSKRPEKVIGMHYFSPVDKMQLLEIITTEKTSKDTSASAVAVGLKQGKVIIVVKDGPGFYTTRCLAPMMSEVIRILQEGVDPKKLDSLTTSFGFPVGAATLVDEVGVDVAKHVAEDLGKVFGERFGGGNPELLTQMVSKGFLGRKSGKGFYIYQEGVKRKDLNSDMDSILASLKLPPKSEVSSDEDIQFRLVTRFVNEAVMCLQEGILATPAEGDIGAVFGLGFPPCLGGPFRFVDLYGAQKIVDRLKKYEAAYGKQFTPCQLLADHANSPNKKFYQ
UniProt Q96AB3, sequence (Q96AB3 whole entry, looked up): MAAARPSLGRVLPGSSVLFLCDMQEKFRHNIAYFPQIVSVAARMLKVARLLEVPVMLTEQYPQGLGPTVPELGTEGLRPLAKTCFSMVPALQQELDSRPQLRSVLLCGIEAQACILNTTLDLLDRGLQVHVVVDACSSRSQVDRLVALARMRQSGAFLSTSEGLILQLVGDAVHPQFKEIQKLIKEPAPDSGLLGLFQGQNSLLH

| Target | log2 fold change |
| --- | --- |
| HMGA1 isoform 2 (UniProt P17096) | -0.011 |
| HECW2 (UniProt Q9P2P5) | -0.088 |
| ISL2 (UniProt Q96A47) | 0.006 |
| IGFBP4 (UniProt P22692) | -0.029 |
| HSPA8 (UniProt P11142) | 0.005 |
| ISY1 isoform 1 (UniProt Q9ULR0) | 0.019 |
| ISOC2 (UniProt Q96AB3) | -0.038 |
| ITM2B (UniProt Q9Y287) | 0.033 |
| HYDIN (UniProt Q4G0P3) | 0.179 |
| IL18R1 (UniProt Q13478) | -0.049 |
| ITPR2 (UniProt Q14571) | -0.004 |
| GTPBP6 (UniProt O43824) | -0.003 |
| GSTM2 (UniProt P28161) | -0.067 |
| GLYR1 (UniProt Q49A26) | -0.079 |
| HADHA (UniProt P40939) | 0.037 |
| GPN2 (UniProt Q9H9Y4) | 0.126 |
| GPLD1 (UniProt P80108) | -0.049 |
| HMGN4 (UniProt O00479) | -0.074 |
| HTT (UniProt P42858) | -0.016 |
| IPP (UniProt Q9Y573) | -0.016 |
| HNRNPM (UniProt M0QZM1) | -0.06 |
| ITPRIP (UniProt Q8IWB1) | 0.179 |
| ITGB1BP2 (UniProt Q9UKP3) | -0.005 |
| GNB4 (UniProt Q9HAV0) | 0.015 |
| GPA33 (UniProt Q99795) | 0.154 |
| GORASP1 (UniProt Q9BQQ3) | -0.018 |
| IRS2 (UniProt Q9Y4H2) | 0 |
| KATNBL1 (UniProt Q9H079) | 0.164 |

What follows are targets tested with Cc1cc(Nc2cc(CN3CCOCC3)c3nc(C)c(Cc4ccc(Cl)cc4F)n3n2)n[nH]1 [gandotinib] in the same assay as above.
Outline: as §1

| Target | log2 fold change |
| --- | --- |
| HMGA1 isoform 2 (UniProt P17096) | -0.26 |
| ISL2 (UniProt Q96A47) | -0.104 |
| IGFBP4 (UniProt P22692) | 0.019 |
| HNRNPUL1 (UniProt M0R247) | -0.014 |
| HSPA8 (UniProt P11142) | -0.014 |
| ISY1 isoform 1 (UniProt Q9ULR0) | 0.078 |
| ISOC2 (UniProt Q96AB3) | -0.076 |
| ITM2B (UniProt Q9Y287) | -0.037 |
| IL18R1 (UniProt Q13478) | 0.092 |
| GTPBP6 (UniProt O43824) | 0.156 |
| GSTM2 (UniProt P28161) | -0.042 |
| GLYR1 (UniProt Q49A26) | 0.045 |
| HADHA (UniProt P40939) | 0.129 |
| GPN2 (UniProt Q9H9Y4) | 0.068 |
| HOMER3 (UniProt Q9NSC5) | 0.061 |
| HMGN4 (UniProt O00479) | -0.421 |
| HTT (UniProt P42858) | -0.124 |
| GYPA, A0A2R8Y7F9 | 0.202 |
| IPP (UniProt Q9Y573) | -0.172 |
| ITGB1BP2 (UniProt Q9UKP3) | 0.86 (active) |
| H3-3A (UniProt P84243) | 0.016 |
| GNB4 (UniProt Q9HAV0) | 0.094 |
| JAK3 (UniProt P52333) | -0.526 |
| GPA33 (UniProt Q99795) | 0.567 (active) |
| GORASP1 (UniProt Q9BQQ3) | 0.002 |
| IRS2 (UniProt Q9Y4H2) | 0.296 |
| KATNBL1 (UniProt Q9H079) | -0.021 |

Each target was assayed with Cc1cc(Nc2cc(N3CCN(C)CC3)nc(Sc3ccc(NC(=O)C4CC4)cc3)n2)n[nH]1 [tozasertib] in the same assay as above.
Outline: as §1

| Target | log2 fold change |
| --- | --- |
| HECW2 (UniProt Q9P2P5) | 0.165 |
| HSPA8 (UniProt P11142) | 0.006 |
| ISY1 isoform 1 (UniProt Q9ULR0) | -0.035 |
| ISOC2 (UniProt Q96AB3) | -0.065 |
| HYDIN (UniProt Q4G0P3) | 0.041 |
| IL18R1 (UniProt Q13478) | 0.063 |
| GTPBP6 (UniProt O43824) | 0.023 |
| GSTM2 (UniProt P28161) | 0.02 |
| HMGN5 (UniProt Q5JSK9) | 0.074 |
| GLYR1 (UniProt Q49A26) | -0.044 |
| HADHA (UniProt P40939) | -0.013 |
| GPN2 (UniProt Q9H9Y4) | 0.015 |
| HMGN4 (UniProt O00479) | 0.078 |
| HTT (UniProt P42858) | 0.002 |
| IPP (UniProt Q9Y573) | 0.078 |
| HNRNPM (UniProt M0QZM1) | 0.075 |
| ITGB1BP2 (UniProt Q9UKP3) | -0.259 |
| H3-3A (UniProt P84243) | -0.083 |
| GNB4 (UniProt Q9HAV0) | -0.028 |
| GPA33 (UniProt Q99795) | -0.015 |
| GORASP1 (UniProt Q9BQQ3) | -0.087 |
| KATNBL1 (UniProt Q9H079) | 0.169 |
